Measured values taken from PubChem BioAssay AID1041 (National Center for Advancing Translational Sciences (NCATS), 2008).
Activity calls are given as the source filed them.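 Rule for the calls: active = compound lifting p16 RNA above DMSO-treated cells by a clear fold change, a shift of a few PCR cycles; inactive = the rest, including any drop in level.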

Assay: p16 Derepression/Induction Secondary Assay for qHTS Assay for Epigenetic Modulators
Conditions: H358 cells, p16 mRNA RT-qPCR, 72 h; active compounds read high
From the text: NIH Molecular Libraries Screening Centers Network [MLSCN] NIH Chemical Genomics Center [NCGC] MLSCN Grant: 1 X01 MH079860-01 Assay Provider: Elisabeth D. Martinez, University of Texas SW Medical Center NCGC Assay Overview: This secondary assay characterizes selected actives identified in the qHTS of the Locus Derepression (LDR) assay (PubChem AID 597). The LDR assay detects the derepression of a GFP reporter that is stably integrated in a region of the genome of murine c127i mammary cells that is presumably silenced. Compounds that cause derepression of the locus to express GFP are identified by enumerating GFP positive cells using a laser-scanning microplate cytometer. Selected LDR actives were assayed for the induction of p16 gene expression, a gene silenced by dense methylation of its promoter. Treatment of cells with DNA methyltransferase inhibitors like 5-azadeoxycytidine induce p16 gene expression. Compounds active in this assay may affect components involved in DNA methylation or gene transcription.
NCGC Assay Protocol Summary Exponentially growing H358 non-small cell lung cancer cells were treated daily with fresh media containing the indicated concentrations of compounds for 72 hr. Cellular RNA was extracted, quantified, DNAse treated and reverse transcribed. The resulting cDNA was amplified in TaqMan real time quantitative PCR assays (Applied Biosystems) containing validated primers specific for p16 (Hs00233365_m1). Reactions were performed on an ABI Prism 7900HT, with an initial 2 min preincubation at 50 C, followed by 10 min at 95 C and then 40 cycles of 95 C for 15 seconds and 60 C for 1 min. GAPDH and 18S ribosomal RNA were used as references. Gene expression was measured by fold-induction over control DMSO-treated samples (36-37 average cycle time). Increases corresponded to at least 2-3 cycle time differences over DMSO controls, which were in the measurable range. Decreases in expression were considered insignificant as measurement of the DMSO samples were at the low limit of detection. Reactions were run in triplicate and error bars represent standard deviations. For further details, see R.L. Johnson, W. Huang, A. Jadhav, C.P. Austin, J. Inglese, E.D. Martinez, A Quantitative High-Throughput Screen Identifies Potential Epigenetic Modulators of Gene Expression, Analytical Biochemistry (2007), doi: 10.1016/j.ab.2007.12.028

Compound	fold change
COc1ccc(C(NC(=O)C(C)C)c2ccc3cccnc3c2O)cc1 (configuration not stated)	1 (inactive)
CC(/C=C/C(=O)NO)=C\[C@@H](C)C(=O)c1ccc(N(C)C)cc1	1 (inactive)
CC(C)C(=O)NC(c1ccc(N(C)C)cc1)c1ccc2cccnc2c1O (configuration not stated)	0.4 (inactive)
CC(C)C(=O)NC(c1ccco1)c1cc([N+](=O)[O-])c2cccnc2c1O (configuration not stated)	2 (inactive)
CC(C)C(=O)NC(c1ccco1)c1ccc2cccnc2c1O (configuration not stated)	1 (inactive)
CCN1CSC(=S)N(CC)C1	1 (inactive)
O=Nc1ccc(O)c2ncccc12	2 (inactive)
CN1CCN(Cc2cc(Cl)c3cccnc3c2O)CC1	1 (inactive)
O=C(CSc1cccc2cccnc12)NCc1ccccc1	1 (inactive)
CN(C)C(=O)CSc1cccc2cccnc12	0.4 (inactive)
Nc1ncn([C@H]2C[C@H](O)[C@@H](CO)O2)c(=O)n1	351 (active)
O=C(CSc1cccc2cccnc12)N1CCCC1	1 (inactive)
